Results: ChEMBL document CHEMBL3988442, “University of Dundee, Small-Polar-MMV Screening Library” (2021)
Out of some 48,000 compounds screened, about 13,000 (27%) showed an effect of 50% or more. This is one part of the list.

system: Wolbachia pipientis; assay: Anti-Wolbachia Cell-Based Screen; assay type: functional; set-up: scale not given: in the data most compounds retested in dose-response had high values; conditions: 5 µM

Row | SMILES | Percent Effect [%]
1 | CCn1ccnc1CN1CCN(C(C)C(=O)N2CCCCCC2)CC1 (stereo not given) | 83.63
2 | COc1ccc(C(C)NC(=O)Nc2nnc(C)s2)cc1OC (stereo not given) | 6.701
3 | Cc1cc(C)c2nc(CN[C@H]3CCCNC3)cc(O)c2c1 | 1.45
4 | Cc1ccoc1C(=O)N1CC[C@@]2(C[C@H](NS(C)(=O)=O)CCO2)C1 | -10.72
5 | CCOc1ccc(CN2CCN(C(=O)c3cc(C4CC4)[nH]n3)CC2)cc1 | 100.1
6 | NC(=O)C1(CCCc2cccnc2)CCCN(c2ncccn2)C1 (stereo not given) | -4.242
7 | CCC(Nc1nccc(C2CCCC2)n1)c1ccccn1 (stereo not given) | 15.43
8 | CC(=O)N1CCCC2(CN(Cc3ccc(F)cc3)CCO2)C1.O=C(O)C(F)(F)F (stereo not given) | -7.517
9 | CNc1cc2c(nn1)CCN(C(=O)c1ccc(-n3nccc3C)cc1)C2 | -6.131
10 | CNc1nc(N2CCN(C3CCCCC3)C(CCO)C2)nc2c1CCC2 (stereo not given) | 13.4
11 | CC1CN(c2ncccc2C(=O)Nc2cccc3c2CCCC3)CCN1 (stereo not given) | 121.2
12 | COc1ccc(NC(=O)N(C)Cc2ccco2)cn1 | 3.036
13 | Cl.Fc1ccccc1CNc1ccnc(C2CCNCC2)c1 | 96.16
14 | O=C(O)C(F)(F)F.O=C([C@H]1CN(Cc2ccoc2)C[C@H]2OCC[C@@H]12)N1CCCCO1 | -7.154
15 | Cc1cnn(CC2CCCN2C(=O)c2cccc(CC#N)c2)c1 (stereo not given) | -7.7
16 | O=C(c1coc(-c2ccccc2)n1)N1CCCCC1 | -26.2
17 | NC(=O)C1CCN(Cn2nc(-c3ccc(F)cc3)oc2=O)C1 (stereo not given) | 1.615
18 | CC(C)(C)c1noc(CN2CCN(C(=O)c3cccs3)CC2)n1 | -8.519
19 | COC(=O)c1ccc(CN2CCN(Cc3nc(C)no3)CC2)s1 | 97.03
20 | Cc1nc(-c2ccc(S(=O)(=O)N3CCSCC3)cc2)co1 | -2.351
21 | Cc1ccc2c(c1)CCC2NCc1c(C)nn(CCO)c1C.Cl (stereo not given) | 9.193
22 | COCCn1cnc2ccc(NC(=O)c3ccccn3)cc2c1=O | 106.6
23 | CNc1cc(C2CCCN2Cc2ccccc2OCC(=O)O)ccn1 (stereo not given) | -5.445
24 | O=C(c1cnc(-c2ncccn2)s1)N1CCCC1Cn1cccn1 (stereo not given) | 93.22
25 | CN(C)C[C@@H]1CCC[C@@H]2CN(c3ncccn3)C[C@@H]21.O=C(O)C(F)(F)F | 2.797
26 | COCCOc1ncccc1C(=O)N(C)c1nccs1 | -66.02
27 | NC(=O)c1cccc2nc([C@H]3CCN(Cc4ccccc4F)C3)[nH]c12 | 1.754

Row | SMILES | Percent Effect [%]
28 | COC1CN(C(=O)Nc2ccccc2)CCC(=O)N(C)c2ccccc21 (stereo not given) | 93.19
29 | Cc1cc(NC(=O)NCc2ccccc2OC(F)F)n(C)n1 | 8.208
30 | COCCC(=O)N1CCC2(CN(Cc3cccc(F)c3)C2)C1 | -10.24
31 | CS(=O)(=O)N1CC[C@]2(C[C@@H](Oc3ccccn3)CO2)C1.O=C(O)C(F)(F)F | -15.23
32 | CCS(=O)(=O)N1Cc2ncn(CC3CC3)c2C(COC)C1 (stereo not given) | 96.93
33 | CN(CCc1ncnn1C1Cc2ccccc2C1)C1CCS(=O)(=O)C1 (stereo not given) | 86.57
34 | CCN1CC2(CCC1=O)CCN(CCc1nccn1C)CC2 | -0.2825
35 | O=C(c1c2c(NCC3CC3)ncnc2n2ccccc12)N1CCOCC1 | 2.912
36 | CS(=O)(=O)N1CCCn2nc(CNc3cc(C#N)ccn3)cc2C1 | 9.255
37 | CCN(Cc1cnn(CC)c1)C(=O)CN1C(=O)CCc2ccccc21 | -11.46
38 | CC(=O)N(Cc1noc(C)n1)C1CCN(Cc2c(C)noc2C)C1 (stereo not given) | 106.6
39 | COc1cccc(-n2c(C)cc(C(=O)NS(C)(=O)=O)c2C)c1 | -4.667
40 | CCn1c(CC2CCN(C(=O)c3cc(CC(C)C)on3)CC2)n[nH]c1=O | 3.496
41 | CNC(=O)[C@H]1CC[C@@H]2[C@@H](CCN2c2ncccn2)O1 | 0.107
42 | CCC(C)NC(=O)N1CCCn2cnc(CO)c2C1 (stereo not given) | -12.35
43 | CC(C)c1nnc2n1CCN(C(=O)c1ccc(Cn3cccc3)cc1)C2 | -2.793
44 | Cn1cc(CNCCc2cccnc2)c(-c2cccnc2)n1 | 4.12
45 | COc1ccccc1CN1CCc2c(nc(-c3ccccn3)[nH]c2=O)C1 | 118.7
46 | CCN(Cc1ccccc1)Cc1nc2c(cnn2C)c(=O)[nH]1 | 106.9
47 | O=C1CCOC[C@]2(CN(Cc3ccccc3)C[C@H]2c2ccccc2)N1 | 85.32
48 | CN(c1ccncn1)C1CC2(CCN(C(=O)c3cccn3C)C2)C1 (stereo not given) | 100.1
49 | CCC1CN(C(=O)c2cnc(-c3ccccc3)s2)CCO1 (stereo not given) | -14.04
50 | COc1ccc2nc(C)c(C(=O)NCCN3CCS(=O)(=O)CC3)cc2c1 | 7.609
51 | CC(=O)Nc1ccc(-n2ccc3nc(N4CCCC4)ncc3c2=O)cc1 | 4.031
52 | CCC1CN(CC(=O)N2CCCC2)CCN1CCOC (stereo not given) | 124
53 | O=C(NCCNc1cnccn1)C1CCN(C(=O)N2CCCC2)CC1 | 14.69
54 | CC(=O)NCCCc1ncnn1-c1cccc(Cl)c1 | -6.102

Row | SMILES | Percent Effect [%]
55 | Cc1noc(C)c1CNCC1CCN(CC(O)c2ccccc2)CC1 (stereo not given) | 0.6409
56 | Cc1ccccc1CN1CC[C@H](c2nnc(-c3cncn3C)o2)C1 | 0.6101
57 | CCCC(=O)N1CCN(c2cc(-n3cnc(C)c3C)nc(C)n2)CC1 | -4.899
58 | CN(C)Cc1cnc(C2CCN(C(=O)c3ccccc3F)C2)[nH]1.Cl (stereo not given) | 151.5
59 | O=C(c1cc(C2CC2)[nH]n1)N1CCN(Cc2ccncc2)CC1 | 106.7
60 | CS(=O)(=O)CCNC(=O)C1(c2cccc(Cl)c2)CCCCC1 | 4.174
61 | CS(=O)(=O)N1CCO[C@@H]2CCN(Cc3ccncc3)CC[C@H]21.O=C(O)C(F)(F)F.O=C(O)C(F)(F)F | 114.1
62 | O=C(NCc1cc[nH]n1)NCC(O)COc1cccc(F)c1 (stereo not given) | -0.04004
63 | CCCNC(=O)C1CCN(Cc2csc(C(C)(C)C)n2)CC1 | -3.863
64 | COC(=O)c1ccc(NC(C)c2ccc3c(c2)CCC(=O)N3)nn1 (stereo not given) | 54.02
65 | CC(=O)N1[C@H](Cn2cncn2)C[C@@H]2CN(c3ncccn3)CC[C@@H]21 | -1.924
66 | COc1cc(F)ccc1-c1cnc(N)cn1 | 4.903
67 | Cc1ncc(C(=O)NCCNc2ncccn2)s1 | 110.1
68 | CC(C)=CCN1CCC2(CC1)CC(=O)N(Cc1cc(F)cc(F)c1)C2 | 132.9
69 | O=C(c1ccc(-n2ccnc2)cc1)N1CCCC(n2ccnc2)C1 (stereo not given) | 120.2
70 | CCc1ccc(C(=O)N2CC[C@](C)(O)[C@H](C)C2)[nH]1 | -16.61
71 | CC(=O)N[C@@H]1CN(S(=O)(=O)Cc2ccccc2)C[C@H]1C(C)C | 4.897
72 | COc1cccc(CCCN2CCC(N(C)S(C)(=O)=O)CC2)c1 | -2.016
73 | O=C(Cc1cccs1)NCC1(O)CCc2ccccc2C1 (stereo not given) | 1.555
74 | CCCn1ncnc1C(C)NC(=O)C1CCN(CC(N)=O)CC1 (stereo not given) | -16.66
75 | Cc1ccccc1NC(=O)N1CC[C@@H]2CN(CC(C)C)S(=O)(=O)[C@@H]2CC1 | -60.79
76 | Cc1ncsc1CCC(=O)NCc1csc(N(C)C)n1 | 8.732
77 | O=C(c1ccc[nH]1)N1CC2(CCN(c3ncccn3)C2)C1 | -13.43
78 | CCCn1nc2c(cc1=O)CN(Cc1ncc(C(C)(C)C)o1)CC2 | 7.183
79 | Cc1nc(C)c(C(=O)N2CCCN(Cc3cnn(C)c3)CC2)s1 | 16.21
80 | CC1CCN(S(=O)(=O)N2C[C@H](c3ccccc3)[C@@H](N)C2)CC1 | -3.535
81 | CC(C)CN(C(=O)Nc1cccc(C(=O)N(C)C)c1)C1CC1 | 4.006

Row | SMILES | Percent Effect [%]
82 | CCC1CN(CC(=O)N2CCC2)CCN1CCOC (stereo not given) | 4.498
83 | CC(C)C[C@H](N)C(=O)N1CCSc2ccccc2C1.Cl | 104.5
84 | O=C(c1cc(C2CC2)[nH]n1)N1CCCC(n2cncn2)C1 (stereo not given) | 0.773
85 | CCc1nnsc1C(=O)N1CCOC(c2nc(C)n[nH]2)C1 (stereo not given) | 12.72
86 | Nc1cc(CCC2CN(Cc3ccc(C(=O)O)cc3)CCO2)ccn1 (stereo not given) | 7.558
87 | O=C(Nc1cc(C2CCOCC2)[nH]n1)c1ccc(Cl)cn1 | -26.34
88 | Cc1ccccc1OCCCC(=O)N(C)CCC#N | 8.227
89 | Cc1oc(C(=O)O)cc1S(=O)(=O)Nc1ccc(Cl)c(Cl)c1 | -3.012
90 | O=C(c1cccc(S(=O)(=O)NCCCc2ncc[nH]2)c1)N1CCOCC1 | -4.417
91 | O=C(O)C(F)(F)F.c1csc(CN2CCC3(CCCN(c4nncs4)C3)C2)n1 (stereo not given) | -3.653
92 | CN1C[C@@H](C(=O)NC2CC2)[C@@]2(COc3ccc(F)cc3C2=O)C1 | 74.8
93 | O=C1CCCN1CCCN1CCCCC1Cn1cncn1 (stereo not given) | 3.397
94 | Cc1ccc(CNCc2nnc3n2CCCC3C(F)(F)F)o1 (stereo not given) | 18.11
95 | OC1CN(Cc2ccccc2)CCN(c2ccncc2)C1 (stereo not given) | 12.72
96 | CS(=O)(=O)NCCn1ccc(-c2cccs2)n1 | -6.394
97 | OC1(CN2CCCC2)CCCN(Cc2cnc(-c3ccco3)nc2)C1 (stereo not given) | -19.31
98 | COCCN(CCOC)C(=O)c1ccoc1C | -2.566
99 | O=C(CCNc1ncccn1)N1CCC(Nc2cccnn2)CC1 | 106.9
100 | Cc1ccc(C(=O)N2CCC3(CC2)CC(c2ccccc2)C(=O)N3)o1 (stereo not given) | -4.481
101 | O=C(NC1CC1)C1CN(c2nc3ccccc3s2)CCN1 (stereo not given) | -6.534
102 | CC(C)COc1ccccc1CN(C)C(=O)c1cc(=O)[nH]c(=O)[nH]1 | -33.98
103 | CCc1ccc(CN2CCC(CNC(=O)c3ccc(C)nc3)C2)nc1 (stereo not given) | 20.32
104 | O=C(O)c1cccnc1CN1CCCC1CCc1ccccc1 (stereo not given) | 101.7
105 | O=C(O)c1cc(-c2cccnc2)cc(S(=O)(=O)NCc2ccccn2)c1 | -2.76
